# Rows were chosen to be rich in hits. Some 2% of all compounds tested hit in one or more screens of this group.
# PLAP act – human PLAP activation | activation fold at 20 µM | actives 1.2% (n = 96,000) | purified PLAP enzyme, luminescent substrate read-out; hits give high values; in the data active means activation fold above about 2
# S1P2 ag – agonists of human S1P2 receptor; AID 729; activation, % at 4.5 µM; S1P2-expressing cell line, agonist reporter read-out; actives 0.46% (n = 97,000); O95136; in the data active means activation above about 16%;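 further: 0% = vehicle low control and 100% = maximal reference agonist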
# Target sequence (O95136 whole entry, looked up): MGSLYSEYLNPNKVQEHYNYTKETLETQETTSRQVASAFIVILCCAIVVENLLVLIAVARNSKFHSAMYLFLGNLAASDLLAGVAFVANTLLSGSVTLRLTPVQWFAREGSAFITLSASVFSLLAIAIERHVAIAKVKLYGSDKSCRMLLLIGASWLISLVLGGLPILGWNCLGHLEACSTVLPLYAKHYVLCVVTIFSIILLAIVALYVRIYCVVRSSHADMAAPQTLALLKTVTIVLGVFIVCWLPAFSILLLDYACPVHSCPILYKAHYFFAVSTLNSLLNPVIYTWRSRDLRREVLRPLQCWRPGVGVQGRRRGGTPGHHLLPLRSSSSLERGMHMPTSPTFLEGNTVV
# S1P2 blocker – S1P2 (human) receptor antagonism. cell-based S1P2 antagonist assay, inhibition at 5 uM. inhibition, % at 5 µM. actives 0.21% (n = 97,000). O95136; in the data active means inhibition above about 45%;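 further: CRE beta-lactamase reporter cells expressing human S1P2 stimulated with S1P; 0% = agonist at EC80 alone and 100% = agonist plus reference antagonist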
# GALR2 antag – GALR2 (human) receptor antagonism; O43603; GALR2-expressing cells, antagonist mode; inhibition, % at 4 µM; actives 0.39% (n = 140,000); AID 828; in the data active means inhibition above about 27%;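 further: cells stimulated with galanin 1-16 at roughly its EC80; 0% = agonist challenge control and 100% = basal control without agonist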
# GALR2 agonist – activates the human galanin receptor 2 | O43603 | GALR2-expressing cells, agonist activation read-out | activation, % (test concentration not listed) | actives 0.48% (n = 140,000); in the data active means activation above about 5%, passing the limit was not always enough;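 further: 0% = vehicle buffer wells and 100% = reference agonist at full effect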
# Numbers without * were called inactive; nt = no result shown.
SMILES,PLAP act,S1P2 ag,S1P2 blocker,GALR2 antag,GALR2 agonist
COC(=O)C(OC(=O)c1ccc(OC)cc1)C(=O)OC,nt,-3,-24,0,-2
O=C1c2cccc3c(N4CCCCC4)ccc(c23)C(=O)N1c1ccc(Cl)cn1,nt,-6,51*,9,-1
Cc1csc(NC(=O)c2nc(-c3ccccc3)n(-c3ccccc3)n2)n1,2.8*,nt,nt,9,0
CCC1CCC/C1=N\NC(=O)c1cc(C)[nH]n1 (configuration not stated),2.3*,-2,6,1,-2
C/C(=N\NC(=O)c1c[nH]c2ccccc12)c1ccco1,2.3*,-3,-8,8,-1
COc1cccc(Oc2nnnn2-c2ccccc2)c1,0.9,-2,-18,0,-2
COc1cc(CNc2ncn[nH]2)cc(Br)c1OC,2.5*,-3,0,16,-4
COc1ccc(-c2[nH]ncc2-c2ccc(Cl)cc2)c(O)c1,2*,-4,-7,7,-3
Cc1cc(C)n2c(SC/C(O)=C(\C#N)c3nc4ccccc4[nH]3)nnc2n1,2*,-4,-17,-14,-2
COc1cc2c(cc1OC)C(COc1ccc(F)cc1)N(C(=O)c1ccco1)CC2 (configuration not stated),1.7,0,-22,13,1
COc1cc2c(cc1OC)C1=C(C#N)CN(C3CCCCC3)CN1CC2,1.5,20*,-49,-1,-1
COc1ccccc1NS(=O)(=O)c1cc([N+](=O)[O-])ccc1N/N=C/c1c[nH]c2ccccc12,1,-15,62*,6,-3
Cc1cccc(C)c1NC(=S)NNc1ncc(C(F)(F)F)cc1Cl,2.1*,-2,-3,9,-2
Cc1cccc2cc(C(c3nnnn3CC3CCCO3)N3CCc4ccccc4C3)c(=O)[nH]c12 (configuration not stated),1.4,128*,6,1,-2
COc1ccc(C(O)c2nc3ccccc3n2C)cc1OC (configuration not stated),1,nt,nt,14,-1
Cc1cc(N2CCN(C(c3ccccc3)c3ccccc3)CC2)n2ncnc2n1,1.4,-4,14,-1,-1
CCOC(=O)c1[nH]c2ccc(F)cc2c1NC(=O)C1=COCCO1,1,-1,8,8,0
CCc1cccc(NC(=O)Cn2cccc2)c1,1,-6,-9,1,-1
CCOC(=O)Cc1c(C)c2ccc(N(CC)CC)cc2oc1=O,1.4,20*,-6,-4,19*
CCN(CC)S(=O)(=O)c1ccc(C)c(NC(=S)NNC(=O)C2CC2)c1,nt,nt,nt,5,0
CCCCc1ccc(-n2nnnc2SCC(=O)Nc2cc(OC)c([N+](=O)[O-])cc2C)cc1,nt,nt,nt,-3,-2
CCNC(=S)NNC(=O)c1cc(C)nc2ccccc12,nt,nt,nt,-2,-2
Cc1ccccc1-c1cc(C(=O)Nc2sc(C(=O)OC(C)C)c(C)c2C#N)c2ccccc2n1,1.4,-6,-30,1,-2
Nc1nc(SCC(=O)Nc2ccccc2)nc2nc3c(cc12)CCCC3,nt,nt,nt,4,0
COC(=O)[C@H](CCSC)NC(=O)Nc1ccc(C)cc1C,2.7*,-5,27,-8,-1
SMILES,PLAP act,S1P2 ag,S1P2 blocker,GALR2 antag,GALR2 agonist
C#CCn1c(=NC(=O)c2sc3ccccc3c2Cl)sc2cc(S(N)(=O)=O)ccc21,nt,nt,nt,1,-1
Cc1ccccc1Nc1nc(N)nc(COC(=O)c2cccc(S(=O)(=O)NCc3ccccc3)c2)n1,nt,nt,nt,-6,5.0*
O=C(CSc1ncn[nH]1)Nc1nnc(-c2ccccc2)s1,2.3*,-3,10,1,-4
CC1(C)CC(=O)c2cnn(-c3nc4ccccc4[nH]3)c2C1,2.1*,-3,9,10,-2
O=C(Cc1cn2ccsc2n1)Nc1nc2c(s1)CCCC2,2*,-11,3,3,-3
Cc1ccc(S(=O)(=O)Nc2cc(-c3nn(C)c(=O)c4ccccc34)ccc2N2CCOCC2)cc1,1.8,17*,-48,1,-1
CCc1ccc(OCc2nnc(SCC(=O)NCc3ccco3)o2)cc1,0.9,-4,-1,-4,0
O=C(CCC1CCCCC1)Nc1ncn[nH]1,2*,-3,7,-8,-3
CCn1c2ccccc2c2nc3cc(OC)c(OC)cc3nc21,0.9,23*,-37,-5,1
O=C(Nc1ncn[nH]1)c1ccc(Cl)c(S(=O)(=O)N2CCCCCC2)c1,2.1*,0,-4,-2,-2
COc1ccc(/C=C/C(=O)OCC(=O)c2c(C)[nH]c3ccccc23)cc1OC,nt,nt,nt,-2,-3
CCOC(=O)c1c(C2COc3ccccc3O2)csc1NC(=O)c1ccco1 (configuration not stated),1,-1,13,-8,0
O=C(Nc1nc2c(c(=O)[nH]1)CCCC2)C1CC1,1.2,-2,-28,2,-1
Cc1ccccc1-n1c(SCc2ccccn2)nc2n[nH]c(C)c2c1=N,2.3*,12,-24,-1,1
Cn1c(=O)c2cn(Cc3ccc(Cl)cc3)cc2n(C)c1=O,0.8,-2,-1,-1,-2
Cc1ccc2c(c1)N(CCC(=O)NCC1COc3ccccc3O1)C(=O)CO2 (configuration not stated),2.2*,-3,22,0,-2
O=C1c2ccccc2CC1Sc1nnc(-c2ccccn2)o1 (configuration not stated),2.6*,-10,5,-13,-2
CC(C)OCCCn1c(=NC(=O)c2ccncc2)c(C#N)cc2c(=O)n3ccccc3nc21,0.9,41*,-54,-23,12*
O=C1c2cccc3c(N4CCCCC4)ccc(c23)C(=O)N1c1ccccn1,0.9,-8,39,13,-1
Cc1ccc2nc3c(cc(C(=O)NCC4CCCO4)n3C)c(=O)n2c1 (configuration not stated),nt,-1,7,-8,0
CCN(CC(=O)Nc1ccc(NC(C)=O)cc1)c1ccc(C(F)(F)F)cn1,nt,nt,nt,9,0
CCCCNc1cc(C)nc(NCc2ccccc2)n1,0.9,-4,57*,24,-1
COc1ccc(N2CCN(Cc3nc4ccsc4c(=O)[nH]3)CC2)cc1,1.1,-6,15,10,-3
Cc1cccc(-n2c(CNC(=O)c3ccc(S(=O)(=O)N(C)C)cc3)nnc2SCC(=O)Nc2ccc(F)cc2)c1,nt,nt,nt,6,0
CCCc1cc(=O)oc2c(CN3CCCC3)c(O)c(Cl)cc12,2.9*,11,2,2,7
O=C(NC(=O)c1cccc(OC(F)(F)C(F)F)c1)OC1CCS(=O)(=O)C1 (configuration not stated),1.3,nt,nt,-120,5.7*

# Assay outcomes: PubChem BioAssay, several laboratories
